The results in this text go back to PubChem BioAssay.

A short description of test [1]: compounds altering circadian rhythm period length – cell-based, LOPAC library, luminescence reporter (AID 2774).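 Also: values are relative to mean of DMSO wells on each plate.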 Conditions: circadian reporter cells, at 7 µM, actives lie on both sides.
Test [2] can be described thus: compounds altering viability of human ES cells (AID 493140).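 Also: cells exposed to compounds for four days before counting.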 Conditions: human embryonic stem cell survival screen; stronger effect = higher value.
In test [3] the test system is Hepatitis C virus NS3 helicase. In words: blockers of NS3h binding to ssDNA – biochemical, fluorescence polarization, LOPAC1280 library, primary screen (AID 687035; in the data active = inhibition above about 37%). Conditions: Purified HCV NS3 helicase, Cy5-dT15 ssDNA binding fluorescence polarization; stronger effect = higher value; concentration not given here.
A short description of test [4]: compounds altering Cy5-DNA-NS3h complex signal – biochemical, LOPAC1280, artefact control for HCV NS3 helicase inhibitor project (AID 687037). The following applies: Cy5-DNA-NS3h complex fluorescence interference counterscreen.
In test [5] the test system is Aerobactin synthetase IucA (Klebsiella pneumoniae, hypervirulent). In words: biochemical IucA inhibition screen of LOPAC library by absorbance (AID 1346212).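 Also: 100% = no compound wells and 0% = no enzyme wells.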 Conditions: IucA enzyme assay, absorbance (OD) readout; stronger effect = lower value;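 tested at 8 µM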.
Test [6] in a line: viability loss with induced miR-34 in A549 – imaging, A549 dox-inducible miR-34, nuclei and caspase counts, primary screen (AID 1347080;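 active = compounds whose cell count with miR-34 switched on is under 0.7 times the count with it off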). Conditions: A549 miR-34 inducible, Hoechst nuclei count, 48 h.
Test [7] is described as follows: chitosan synthesis blockers in C. neoformans – flow cytometry, Cibacron Brilliant Red staining (AID 1347148).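 Also: compound exposure lasted three days at 37 degrees C.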 Conditions: Cryptococcus neoformans chitosan, stronger effect = lower value; at 10 µM unless noted.
The nature of test [8]: blockers of cellular phospholipid synthesis – cell-based, LOPAC library, screen 4, primary screen (AID 1347384). The following applies: animal cells, phospholipid biosynthesis inhibition screen; at 10 µM.
Test [9] in a line: MELAS cybrid and Rieske KO viability enhancers – cell-based, MELAS cybrids, Rieske KO mouse fibroblasts, CellTiter-Glo, primary screen (AID 1508586;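 active = mean z-score across replicates of 1.96 or higher in either the MELAS or the Rieske mutant cell line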;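 also: z relative to plate mean and SD of compound and empty wells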). Conditions: low glucose.
The nature of test [10]: galactose survival enhancers in mitochondrial complex I cybrids – cell-based, galactose medium, ATP luminescence, primary screen (AID 1645843;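 active = z-score of at least 1.8 in each of two replicates, scored against plate mean and spread of sample wells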;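 also: positive z means more ATP and so rescue of galactose-driven cybrid death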). The following applies: complex I mutant cybrid cells, 72 h, stronger effect = higher value.
A short description of test [11]: viability loss in pontine glioma line – cell-based, SU-DIPG-IV, MIPE4.0, CellTiter-Glo, qHTS, dose response (AID 1347063; cut-off not given, nearly all actives have AC50 up to about 30 µM;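 also: compound exposure lasted 48 hours before the viability readout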). The following applies: CellTiter-Glo ATP luminescence. In general terms: Cellular ATP, detected with luciferase, serves as a proxy for viable cell number.
The mark [12] stands for this setting: measured here: relative caspase fold change +Dox/-Dox.
[13] abbreviates: measured here: total cells with miR-34 induction, stronger effect = lower value.
[14] abbreviates: measured here: total cells without miR-34 induction.

SMILES strings stand for the structures. Values joined by “and” are separate entries in the source; they are usually repeats but may differ in a detail not shown here. Equal values may be shown once. Records with an inconclusive call do not appear. Active and inactive are the calls of the source. Unless noted, no rule for the calls is given here.

On to `CC(C)(C)c1cc(C=C(C#N)C#N)cc(C(C)(C)C)c1O`, for which, in test [1], the period change is 1.05 h (inactive). The survival in [2] is 76 (inactive). The inhibition in test [3] is 0% (inactive). Moreover, the fluorescence ratio (interference) in test [4] is 1 (inactive). Moreover, the remaining activity in test [5] is 101% (inactive). For the same compound, the fold change in test [6] (stronger effect = lower value) is 1.14 (inactive) and 1.05 (inactive) and 0.984 (inactive); in [6] (setting [12]), 0.636 and 2.12 and 0.899. Further, the cell count was 1430 and 1570 and 1940 in test [6] (setting [13]); 1250 and 1490 and 1970 in test [6] (setting [14]). Also, the fold fluorescence in [7] was 9.17 [at 177.1 µM] (inactive). In test [8], the compound was called active. Also, the z-score in test [9] (MELAS cybrid survival, CellTiter-Glo 48 h, stronger effect = higher value) was 0.224 (inactive); in test [9] (Rieske KO mouse fibroblast survival, CellTiter-Glo 72 h), -0.362; in test [10], -1.27 (inactive).

Take `COc1ccc2c(c1O)-c1cccc3c1[C@@H](C2)N(C)CC3`: the period change in [1] is -0.1 h (inactive). The inhibition in test [3] is -4% (inactive). Moreover, the fluorescence ratio (interference) in [4] was 1 (inactive). The remaining activity in [5] was 102% (inactive). Besides, the fold change in test [6] (stronger effect = lower value) is 0.958 (inactive); in [6] (setting [12]), 1.07. The cell count in test [6] (setting [13]) was found to be 7690; in test [6] (setting [14]) it was 8030. Further, the outcome in test [8] was inactive. Further, the z-score in test [10] is -0.76 (inactive).

As to `NC(N)=Nc1ccc2[nH]c3c(c2c1)C[C@@]1(O)[C@H]2Cc4ccc(O)c5c4[C@@]1(CCN2CC1CC1)[C@H]3O5`, the period change in test [1] was -0.11 h (inactive). The inhibition in test [3] is -6% (inactive). In addition, in test [4], the fluorescence ratio (interference) was 0.9 (inactive). Further, the remaining activity in test [5] is 86.3% (inactive). Moreover, the fold change in test [6] (stronger effect = lower value) was 1.08 (inactive); in test [6] (setting [12]) it was 0.809. The cell count in test [6] (setting [13]) worked out at 9750; in test [6] (setting [14]), 9000. Also, the compound was called inactive in [8]. Also, the z-score in test [10] is -0.92 (inactive).

Turning to `Ic1ccccc1CNC1C2CCN(CC2)C1C(c1ccccc1)c1ccccc1` (stereo not drawn), in [1], the period change is 0.145 h (inactive). For the same compound, the inhibition in [3] was -8% (inactive). Also, the fluorescence ratio (interference) in test [4] is 0.9 (inactive). Besides, the remaining activity in test [5] is 98.2% (inactive). Besides, the values for the fold change in [6] (stronger effect = lower value) and in [6] (setting [12]) were 0.485 (active) and 0.281, respectively. The figures for the cell count in test [6] (setting [13]) and in test [6] (setting [14]) were 329 and 679, respectively. In [8], the call was inactive. Also, the z-score in test [10] was -1.29 (inactive).

As to `N#CC(C#N)=Cc1ccc([N+](=O)[O-])c(O)c1`, the period change in [1] was -0.02 h (inactive). Also, in test [2], the survival is 124 (inactive). For the same compound, the remaining activity in [5] is 80.4% (inactive). The fold change in test [6] (stronger effect = lower value) is 0.901 (inactive) and 1.08 (inactive); in test [6] (setting [12]) it was 1.46 and 1.27. Also, the cell count in test [6] (setting [13]) was 4360 and 6240; in test [6] (setting [14]), 4840 and 5770. Further, the fold fluorescence in test [7] was 5.5 [at 232.4 µM] (inactive).

`Cc1c(C(=O)c2cccc3ccccc23)c2cccc3c2n1[C@H](CN1CCOCC1)CO3`: in [1], the period change is -0.065 h (inactive). The survival in test [2] is 106 (inactive). Moreover, the inhibition in test [3] is -8% (inactive). In [4], the fluorescence ratio (interference) was 1 (inactive). In addition, the remaining activity in test [5] was 99.8% (inactive). In test [11], the AC50 was 9.35 µM (active). Also, the fold change in [6] (stronger effect = lower value) was 0.941 (inactive) and 0.94 (inactive); in [6] (setting [12]) it was 1.39 and 1.17. For the same compound, the cell count in [6] (setting [13]) was 5730 and 5540; in [6] (setting [14]) it was 6090 and 5900.

For the compound `CC1(C(=O)O)C2CCC(O2)C1(C)C(=O)O` (stereo not drawn), the period change in test [1] is 0.3 h (inactive). Also, the survival in test [2] was 0.417 (inactive). For the same compound, the inhibition in test [3] was -5% (inactive). For the same compound, the fluorescence ratio (interference) in [4] was 1 (inactive). Besides, the remaining activity in test [5] was 118% (inactive). Besides, the fold change is 0.789 (inactive) in test [6] (stronger effect = lower value) and 1.91 in test [6] (setting [12]). The results for the cell count in [6] (setting [13]) and in test [6] (setting [14]) were 286 and 362, respectively. In addition, the compound was classed as inactive in test [8]. Moreover, the z-score in [10] was -1.46 (inactive).

Usually inhibition stands for the relative decrease from the control value, in per cent. By remaining activity is commonly meant the signal under treatment as a percentage of the control signal. The term AC50 denotes the concentration giving half of the maximal activity seen.
